Screening data deposited in PubChem BioAssay by National Center for Advancing Translational Sciences (NCATS).
Sampled rows, rich in hits. Any-hit rate of the full collection: about 2.4%.
Anesthetic bind = candidate novel general anesthetic via apoferritin binding | apoferritin/1-aminoanthracene competitive binding, fluorescence | AID 485281 | Potency, µM (highest dose often 77.5 µM), without a hit: at the highest dose activity change, negative = displacement, usual class: inhibitors | 350,000 tested, 0.074% active | P02791; further: on the % scale 0 is the no-effect control and ±100 the full control effect; nearly all actives have a fitted effect of over 20% in size
Target sequence (P02791 2-175 limits assumed): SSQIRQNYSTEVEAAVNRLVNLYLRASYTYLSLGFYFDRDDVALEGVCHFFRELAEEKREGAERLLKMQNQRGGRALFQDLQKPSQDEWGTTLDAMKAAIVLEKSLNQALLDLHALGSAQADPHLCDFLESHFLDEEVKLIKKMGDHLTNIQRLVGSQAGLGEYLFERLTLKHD
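Probe: 1-aminoanthracene (50% saturated, PBS). Protein: horse-spleen apoferritin, 10 uM. Incubation: 10 min, room temperature. Detection: 380 nm excitation, 535 nm emission. Analysis: normalized response, four-parameter Hill.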
TGFb inhibitor = TGF-b pathway inhibition. HepG2 CAGA-GFP TGF-b/SMAD3 reporter, GFP fluorescence, 18 h; TGF-beta stimulated, 500 pg/mL final. Potency, µM (top dose mostly 46.1 µM), inactives show at the top dose activity, negative = inhibition, most hits filed as inhibitors. 410,000 tested, 1.2% active; further: on the % scale 0 is the no-effect control and ±100 the full control effect; nearly all actives have a fitted effect of over 65% in size
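GFP signal (ex488/em500-530) from TGF-beta-stimulated HEPG2 CAGA-GFP cells, 500 pg/mL final, 18 h at 37 degrees C in DMEM plus 1% FBS, normalized to unstimulated and DMSO-stimulated controls.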
ATXN viability = cell viability loss in ATXN counter-screen; Potency, µM (doses to about 56.7 µM), actives largely listed as cytotoxic; S2 cells (HEK-293 line with an ATXN2-luciferase reporter) viability, CellTiter-Fluor protease fluorescence, 24 h; 400,000 tested, 0.49% active; AID 651635; further: nearly all actives have a fitted effect of over 40% in size
ATXN2 expr inh = reduces ATXN2 reporter expression in HEK-293 cells | HEK-293 ATXN2-luciferase reporter, luminescence, 24 h | AID 1745845 | 360,000 tested, 0.72% active | Potency, µM (titrated, usually from 57 µM), for inactives: top-dose activity change, negative = inhibition, hits mostly inhibitors; further: on the % scale 0 is the no-effect control and ±100 the full control effect; nearly all actives have a fitted effect of over 55% in size
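qHTS (up to 57 uM final) was run with 24 h compound exposure of reporter cells at 37 °C. Each well was multiplexed: SteadyGlo luminescence measured ATXN2-luciferase expression after a fluorogenic Gly-Phe-AFC viability readout (25 uM final).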
HepG2 tox-1 = counter-screen for TGF-b inhibitors: cytotoxicity in HepG2 cells | HepG2 CAGA-GFP viability, ATP luminescence, 18 h | Potency, µM (doses to about 46.1 µM), for the others: at the top dose activity change, negative = cytotoxicity, usual class: cytotoxic | 410,000 tested, 0.76% active | AID 588856
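HepG2 CAGA-GFP cells (1000/well, DMEM with 1% FBS) received compound, then TGF-beta at 500 pg/mL final, and were incubated 18 hours at 37 degrees C. Viability was read by CellTiter-Glo luminescence. Media-only wells were set as complete cell-killing and DMSO as no toxicity.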
TGFb confirm = TGF-b pathway inhibition, cherry-pick retest. Potency, µM (titrated, usually from 46.1 µM), inactives show at the highest dose activity, negative = inhibition, hits mostly inhibitors. shares compounds with TGFb inhibitor. 1,600 tested, 63% active. HepG2 CAGA-GFP TGF-b reporter, GFP fluorescence, 18 h; cells stimulated with TGF-beta, 500 pg/mL; further: on the % scale 0 is the no-effect control and ±100 the full control effect; nearly all actives have a fitted effect of over 65% in size
HepG2 tox-2 = toxic to HepG2 cells in TGF-b counterscreen; AID 720535; shares compounds with TGFb inhibitor; HepG2 CAGA-GFP viability, ATP luminescence, 18 h; cells stimulated with TGF-beta, 500 pg/mL; 1,600 tested, 27% active; Potency, µM (titrated, usually from 46.1 µM), for inactives: top-dose activity, negative = cytotoxicity, hits mostly inhibitors; further: on the % scale 0 is the no-effect control and ±100 the full control effect; nearly all actives have a fitted effect of over 70% in size
CCL64 TGFb inh = orthogonal confirmation of TGF-b inhibitors in CCL64 cells; shares compounds with TGFb inhibitor; CCL64 CAGA-GFP reporter, TGF-b stimulated, GFP fluorescence, 18 h; Potency, µM (series often up to 46.1 µM), for the others: at the highest dose activity, negative = inhibition, usual class: inhibitors; AID 720536; 1,600 tested, 41% active; further: nearly all actives have a fitted effect of over 65% in size
COP TGFb inh = blocks TGF-b signaling in HepG2 COP reporter; shares compounds with TGFb inhibitor; HepG2 COP-GFP TGF-b reporter, GFP fluorescence, 18 h; cells stimulated by added recombinant TGF-beta; Potency, µM (titrated, usually from 46.1 µM), for inactives: at the top dose activity, negative = inhibition, hits mostly inhibitors; 1,600 tested, 3% active; further: nearly all actives have a fitted effect of over 70% in size
* hit, by the source's call. The call rests on the fitted dose curve; in most records, active means well fitted curve in the direction sought with a large enough effect; inconclusive means small, poorly fitted or top-dose-only effect, or another doubt; inactive means no such curve, though single readings can be large; an effect the other way counts as inactive or inconclusive. Potency means the concentration at half of the fitted maximal effect.

Screening CC(=O)N1CCN(c2ccc(NC(=O)c3ccc([N+](=O)[O-])o3)cc2Cl)CC1 returned Anesthetic bind 6%, TGFb inhibitor 6.3µM*, ATXN viability inconclusive, ATXN2 expr inh -36%, HepG2 tox-1 inactive, TGFb confirm 4.6µM*, HepG2 tox-2 18µM*, CCL64 TGFb inh 12µM* and COP TGFb inh -28%.
For O=S(=O)(Nc1ccc(Br)cc1)c1cccc2cccnc12 the results were Anesthetic bind -20%, TGFb inhibitor 0%, ATXN viability inactive, ATXN2 expr inh -6% and HepG2 tox-1 -21%.
`O=C1N[C@@H](Cc2ccccc2)COC(=O)[C@H](Cc2ccc(F)cc2)CC/C=C/C[C@@H]1CC(=O)N(CCO)Cc1ccccc1` gave TGFb inhibitor inconclusive, ATXN viability inconclusive, ATXN2 expr inh inconclusive and HepG2 tox-1 1%.
Screening N#Cc1cc(O)c(-n2nnc3ccccc32)cc1C#N returned Anesthetic bind -10%, TGFb inhibitor -15%, ATXN viability inactive, ATXN2 expr inh 4% and HepG2 tox-1 14%.
CCCCN(C)C(=O)c1ccc(Nc2nc(C(N)Cc3ccccc3)cs2)nc1 (stereo not given) was read as TGFb inhibitor inconclusive, ATXN viability inconclusive, ATXN2 expr inh inconclusive and HepG2 tox-1 -94%.
`CC(C)(CNC(=O)c1cnn(-c2ncc3c(n2)-c2ccccc2CCC3)c1C1CC1)N1CCOCC1` gave ATXN viability inactive.
Cc1cscc1-c1ccc(C(=O)Nc2c(C)cccc2C)o1 was read as TGFb inhibitor 14µM*, ATXN viability inconclusive, ATXN2 expr inh -28%, HepG2 tox-1 -25%, TGFb confirm 12µM*, HepG2 tox-2 -13%, CCL64 TGFb inh -29% and COP TGFb inh 17%.
COc1ccc2c(c1OC)C(=O)OC2Nc1nc(-c2ccc(-c3ccccc3)cc2)cs1 (stereo not given) was read as Anesthetic bind -19%, TGFb inhibitor 7.1µM*, ATXN viability inactive, ATXN2 expr inh 103%, HepG2 tox-1 -12%, TGFb confirm 23µM*, HepG2 tox-2 -17%, CCL64 TGFb inh inconclusive and COP TGFb inh -2%.
Screening Cc1ccc(CNc2ncnc3ccc(-c4c(C)noc4C)cc23)o1 returned Anesthetic bind -13%.
For OCC1(Cc2ccccc2)CCCN(Cc2ccn[nH]2)C1 (stereo not given) the results were Anesthetic bind -9%, TGFb inhibitor 0%, ATXN viability inactive and HepG2 tox-1 -1%.
CN(C)S(=O)(=O)c1ccc(C(=O)NCCN2C(=O)S/C(=C\c3cccnc3)C2=O)cc1 was read as Anesthetic bind -8%, TGFb inhibitor 10%, ATXN viability inconclusive, ATXN2 expr inh 0% and HepG2 tox-1 -42%.
Cc1ccc(NC(=O)c2cc3c(s2)CCCC3)cc1S(=O)(=O)Nc1ccccc1Cl was read as Anesthetic bind 5%, TGFb inhibitor 10µM*, ATXN viability inactive, ATXN2 expr inh -22%, HepG2 tox-1 -8%, TGFb confirm 10µM*, HepG2 tox-2 inconclusive, CCL64 TGFb inh inconclusive and COP TGFb inh 56%.
For COc1ccc2c(c1)c(CCNNC(=O)C(C)(C)C)c(C)n2C(=O)c1ccc(Cl)cc1 the results were TGFb inhibitor inconclusive, ATXN viability inconclusive, ATXN2 expr inh inconclusive and HepG2 tox-1 -36%.
For C=CCn1c(SCC(=O)Nc2cc3oc4ccccc4c3cc2OC)nnc1-c1cnccn1 the results were Anesthetic bind -21%, TGFb inhibitor -2%, ATXN viability inactive, ATXN2 expr inh -19% and HepG2 tox-1 -25%.
Fc1cc(F)c(C2SCCN2C(=S)Nc2cccc(C(F)(F)F)c2)c(F)c1 (stereo not given) was read as Anesthetic bind -17%, TGFb inhibitor inconclusive, ATXN viability inactive, ATXN2 expr inh -27% and HepG2 tox-1 -36%.
`COc1ccc(-c2noc(C3CCCN(C(=O)c4ccccc4)C3)n2)cc1` (stereo not given) gave Anesthetic bind -9%, TGFb inhibitor -20%, ATXN viability inactive, ATXN2 expr inh 4% and HepG2 tox-1 -23%.
Screening COc1cc(-c2cc(C)c3cccc(OC)c3n2)cc2c1OCCN(C(=O)CCn1ccc(C)n1)C2 returned ATXN viability inactive.
Screening CC(=O)Oc1ccc(N2C(=O)C3C4C=CC(CO)(O4)C3C2=O)cc1 (stereo not given) returned Anesthetic bind -9%, TGFb inhibitor 8%, ATXN viability inconclusive, ATXN2 expr inh 1% and HepG2 tox-1 17%.
Screening CC(C)c1cccc(NC(=O)COC(=O)c2ccccc2OCc2cccc(Br)c2)c1 returned TGFb inhibitor -22% and HepG2 tox-1 -25%.
